Tau fibril FP: inhibitors of human tau fibril formation | hit rate 0.39% among 280,000 | K18 P301L tau heparin fibrillization, Alexa594 FP, 6 h | P10636 | Potency, µM (titrated, usually from 57.7 µM), inactives show at the top dose activity, negative = inhibition, hits mostly inhibitors; note: potency is the fitted concentration of half-maximal effect; % is set by controls: 0 for no effect and ±100 for the full control effect; nearly all actives have a fitted effect of over 55% in size
Target sequence (P10636 561-689 P618L limits assumed): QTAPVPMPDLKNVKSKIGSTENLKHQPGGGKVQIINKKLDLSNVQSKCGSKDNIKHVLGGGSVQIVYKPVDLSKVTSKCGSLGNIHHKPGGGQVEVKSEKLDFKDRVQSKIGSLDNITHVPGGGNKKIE
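Human tau K18 […] P301L fragment, 15 uM unlabeled plus 0.24 uM Alexa 594-labeled tau (final), with compound and 20 uM heparin in 100 mM sodium acetate pH 7; 6 hr at 37 C, then Alexa 594 FP read.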
Tau fibril ThT: tau fibrillization inhibition (ThT binding); recombinant tau K18 P301L, heparin-induced fibrillization, ThT fluorescence; AID 1460; P10636; Potency, µM (highest dose often 57.4 µM), without a hit: at the top dose activity, negative = inhibition, most hits filed as inhibitors; hit rate 2.1% among 270,000; note: potency is the fitted concentration of half-maximal effect; % is set by controls: 0 for no effect and ±100 for the full control effect; nearly all actives have a fitted effect of over 55% in size
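Aggregation was driven by heparin (20 uM final) acting on recombinant tau […] bearing P301L in 100 mM sodium acetate pH 7; fibrils were detected with Thioflavin T.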
Lamin A splicing: LMNA splicing modulation | HeLa LMNA splicing GFP/RFP minigene ratio, 48 h | Potency, µM (top dose mostly 46.1 µM), without a hit: top-dose ratio change, negative = inhibition, hits mostly inhibitors | hit rate 0.01% among 200,000 | AID 1487; active = well fitted inhibition curve with a large enough effect in the signal ratio, with a control signal flat, not every such curve was filed as active; inconclusive = small, poorly fitted or top-dose-only effect, or effect the other way, or a change in a side signal; the % refers to the signal ratio; note: potency is the fitted concentration of half-maximal effect; % is set by controls: 0 for no effect and ±100 for the full control effect
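S3 HeLa cells stably expressing lamin A-EGFP splicing minigene plus DsRed2, 600 cells/well, 48 h compound exposure at 37C. Laser-scanning cytometry; analysed as GFP (500-530 nm)/RFP (575-640 nm) total intensity ratio; 0.5% DMSO vehicle.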
Tau fluor cs: counter-screen for tau fibril formation inhibitors; Potency, µM (doses to about 57.7 µM), for the others: at the top dose activity change, negative = decrease; hit rate 0.93% among 280,000; AID 1463; tau K18 P301L Alexa594 fluorescence, heparin fibrillization; note: potency is the fitted concentration of half-maximal effect; % is set by controls: 0 for no effect and ±100 for the full control effect; nearly all actives have a fitted effect of over 55% in size
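Human tau K18 P301L (15 uM unlabeled, 0.24 uM Alexa 594-labeled) in 100 mM sodium acetate pH 7 with 20 uM heparin, 6 hr at 37 C. ThT 30 uM added, 1 hr ambient; Alexa 594 FP and total fluorescence read at 555/632 nm.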
JMJD2E inh: JMJD2E (human) inhibition; B2RXH2; JMJD2E catalytic domain, FDH-coupled NADH fluorescence (FDH is formaldehyde dehydrogenase); Potency, µM (highest dose often 57.1 µM), for inactives: at the highest dose activity change, negative = inhibition, most hits filed as inhibitors; hit rate 1.6% among 230,000; AID 2147; active = well fitted inhibition curve with a large enough effect, not every such curve was filed as active; inconclusive = small, poorly fitted or top-dose-only effect, or another doubt; inactive = no such curve, though single readings can be large or run the other way;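 note: potency is the fitted concentration of half-maximal effect; 0% = wells with enzyme and -100% = buffer wells without enzyme; nearly all actives have a fitted effect of over 50% in size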
CBFb-RUNX1 inh: CBF-beta/RUNX1 interaction disruption. AID 1477. Q01196+Q13951. 230,000 tested, under 10 active. Potency, µM (series often up to 59.8 µM), without a hit: at the highest dose activity, negative = inhibition, most hits filed as inhibitors. AlphaScreen CBFb-His/RUNX1-biotin binding, biochemical; note: % of control where 0% means no effect
Target sequence (Q01196 whole entry, looked up): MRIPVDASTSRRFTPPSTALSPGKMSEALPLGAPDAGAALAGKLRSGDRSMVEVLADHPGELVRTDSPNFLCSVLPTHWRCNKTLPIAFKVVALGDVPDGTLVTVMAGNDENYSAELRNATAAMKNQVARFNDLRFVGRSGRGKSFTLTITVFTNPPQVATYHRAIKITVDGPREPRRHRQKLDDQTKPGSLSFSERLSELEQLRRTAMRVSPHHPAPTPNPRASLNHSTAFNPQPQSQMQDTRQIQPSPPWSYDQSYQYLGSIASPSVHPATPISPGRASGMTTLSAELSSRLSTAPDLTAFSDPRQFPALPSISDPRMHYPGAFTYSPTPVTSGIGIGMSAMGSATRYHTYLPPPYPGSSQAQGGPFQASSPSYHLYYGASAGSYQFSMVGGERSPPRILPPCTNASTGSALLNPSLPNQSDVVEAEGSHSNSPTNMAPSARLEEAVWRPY
Target sequence (Q13951 whole entry, looked up): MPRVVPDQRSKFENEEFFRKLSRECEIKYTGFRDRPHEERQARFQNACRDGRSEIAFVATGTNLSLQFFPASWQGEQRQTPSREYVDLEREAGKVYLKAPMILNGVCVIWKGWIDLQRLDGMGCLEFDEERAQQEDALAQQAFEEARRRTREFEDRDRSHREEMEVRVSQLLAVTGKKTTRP
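Compounds were screened at multiple concentrations against a preformed CBF-beta(His)/RUNX1(biotin) complex (30 nM of each) for 15 min at room temperature, followed by 90 min with nickel and streptavidin beads and AlphaScreen reading.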
An asterisk follows results filed as active; ? = inconclusive; . = no result given; [ ] = dose if it differs, or a comment. Sampled rows, rich in hits. Any-hit rate of the full collection: about 3.2%. Unless noted, calls come from the whole dose curve; as a rule, active = well fitted curve in the direction sought with a large enough effect; inconclusive = small, poorly fitted or top-dose-only effect, or another doubt; inactive = no such curve, though single readings can be large; an effect the other way counts as inactive or inconclusive.

SMILES | Tau fibril FP | Tau fibril ThT | Lamin A splicing | Tau fluor cs | JMJD2E inh | CBFb-RUNX1 inh
CCOC(=O)C1=C(C)N(c2ccccc2)C(=O)/C1=C\c1ccc(O)c(OC)c1 | 35µM* | . | . | 25µM*[quencher] | 4.5µM* | 4%
COc1cc(/C=N/NC(=O)c2cncc(Br)c2)ccc1OC(=O)c1ccc2c(c1)OCO2 | 5% | -8% | -4% | 0% | 1% | -5%
CCSc1ccc(C(=O)NCC(=O)O)cc1 | -7% | -3% | . | -7% | 6% | 8%
CCOC(=O)c1c(CSC(=N)N)n(-c2ccc(Br)cc2)c2cc(Br)c(OC(C)=O)cc12 | ? | 16µM* | ? | ? | ? | 13%
Cc1ccccc1OCC(=O)Nc1ccc2nc(SCCOc3ccccc3)sc2c1 | -13% | ? | 3%[46 µM] | -24% | . | .
Cc1cccc(C(=O)Nc2ccccc2OCc2cc(=O)n3ccccc3n2)c1 | -15% | -6% | -18%[46 µM] | -12% | . | .
Cc1cc(-c2csc(N)n2)c(C)n1C | ? | 32µM* | 8% | ? | -16% | -11%
Cc1nc(-c2cccc(NC(=O)Nc3ccc([N+](=O)[O-])cc3)c2)no1 | 13µM* | ? | -18%[46 µM] | 8.9µM*[quencher] | . | .
O=C(CSCc1nc2ccccc2[nH]1)Nc1ccc(Oc2ccccc2)cc1 | ? | -9% | ? | ? | -2% | -12%
COC(=O)c1ccc2c(c1)C(C)(C)C(/C=C/c1ccc(OC)c(OC)c1OC)=[N+]2C | 10% | ? | ? | -12% | -161% | -13%
Cc1nc2ccccn2c1-c1csc(Nc2cccc(O)c2)n1 | -11%[2.34 µM] | 1% | -6%[46 µM] | 9% | 4% | 3%
CNC(=S)N=Nc1c(O)[nH]c2ccc(C(C)C)cc12 | -3% | 16µM* | -17% | ? | 6% | -24%
Cc1ccc(Cn2cc(C(=O)c3ccc(F)cc3)c(=O)c3cc4c(cc32)OCO4)cc1 | -4% | ? | . | -14% | . | .
O=C(N/N=C\c1ccc(-c2ccccc2[N+](=O)[O-])o1)C1COc2cc3ccccc3cc2O1 (centres undefined) | ? | 11µM* | -3% | ? | -7% | -28%
COc1cc(OC)cc(-c2cc3nc(C)c(CCC(=O)Nc4ccc(F)c(Cl)c4)c(C)n3n2)c1 | ? | -17% | . | -24% | . | .
Cn1c(=O)c(Cc2ccccc2)c(O)c2ccccc21 | 3% | -5% | -4% | -10% | ? | 1%
Nc1nonc1-c1nc2ccccc2n1CC(=O)N/N=C/c1ccc(-c2ccccc2C(=O)O)o1 | -1% | 10% | . | 7% | 4% | ?
O=C(N/N=C1/C(=O)c2cccc3cccc1c23)c1ccc(Cl)cc1 | 9% | 4.5µM* | -16% | -19% | 0% | -9%
O=C(Cc1cccc2ccccc12)NN1C(=O)CSC1=S | -7% | ? | 1%[46 µM] | -7% | -4% | -3%
COC(=O)c1cc(NC(=O)c2cc(-c3ccc(C(F)(F)F)cc3)oc2C(F)(F)F)ccc1N1CCOCC1 | 8% | . | . | 1µM*[quencher] | ? | 2%
O=C(CSc1nccn1-c1ncc(C(F)(F)F)cc1Cl)c1ccc(Cl)cc1 | ? | 18µM* | 2% | -15% | 6% | -2%
Cc1cc(C)n2[nH]c(=O)c(N=Nc3cccc(Cl)c3)c2n1 | 2% | ? | -6% | -8% | 2% | 7%
Cc1nnc(SCc2ccccc2)c2cc3sccc3n12 | ? | 22µM* | . | -26% | . | .
FC(F)(F)c1cccc(NC(=S)NCC2COc3ccccc3O2)c1 (centres undefined) | 25µM* | -12% | ? | ? | -1% | 9%
O=[N+]([O-])c1ccc2c(c1N1CCCCC1)=NC1(CCCCC1)[N+]=2[O-] | ? | 13µM* | . | ? | -20% | -26%
SMILES | Tau fibril FP | Tau fibril ThT | Lamin A splicing | Tau fluor cs | JMJD2E inh | CBFb-RUNX1 inh
COc1cccc(Nc2ncnc3c2cnn3-c2cccc(C)c2)c1 | ? | -3% | 12% | ? | ? | 15%
CC1=C(C(=O)Nc2ccc(C)cc2)C(c2ccc(Cl)cc2)n2nnnc2N1 (centres undefined) | ? | 6% | ? | -17% | . | .
CC1CCN(S(=O)(=O)c2ccc(NC(=O)Cc3cccs3)cc2)CC1 | -7% | -16% | -6% | ? | -6% | -11%
C=CCN1c2ccccc2[C@]23C[C@@H](C(=O)OC)N(S(=O)(=O)c4cccs4)C2=NC(C(=O)OC)=C(C(=O)OC)[C@H]13 | -5%[11.6 µM] | -3%[11.5 µM] | -3%[9.22 µM] | -9%[11.6 µM] | 9%[11.4 µM] | 0%[13.1 µM]
O=[N+]([O-])c1ccc(N/N=C2\CC3CC=CC23)cc1 (centres undefined) | 6% | 14µM* | . | ? | -4% | -12%
COC(=O)c1ccc(Cl)cc1NC(=O)Nc1nnc(N2CCCC2)s1 | 1% | 1% | . | -4% | . | .
O=[N+]([O-])c1cc(-c2ncccn2)c([N+](=O)[O-])s1 | 14% | 11µM* | -27% | ? | 0% | -17%
COC(=O)c1sc2nc(C)c([N+](=O)[O-])c(C)c2c1N | -3% | 3.2µM* | -25% | -25% | 8% | -12%
COc1ccc(C(=O)N/N=C/c2ccc(OC(=O)c3cccc4ccccc34)c([N+](=O)[O-])c2)cc1 | -2% | 5µM* | 1% | ? | -5% | ?
CC(=O)Cn1cnc2c(sc3nc(C)cc(C)c32)c1=O | 3% | -4% | . | -3% | -11% | 3%
Cc1cc(C)nc(NS(=O)(=O)c2ccc(Br)s2)c1 | -7% | -3% | 8% | -10% | ? | 1%
Cc1cccc2sc(NNC(=O)c3ccc(S(=O)(=O)N4CC(C)CC(C)C4)cc3)nc12 (centres undefined) | 10% | ? | 18µM* | ? | ? | 7%[2.36 µM]
COc1cc(NC(=O)Nc2cccc([N+](=O)[O-])c2)cc(OC)c1 | ? | ? | . | 14µM*[quencher] | 5% | -9%
